# The campaign covered roughly 88,000 compounds. About 260 (0.3%) were called active. This is one part of a sample in which actives are shown more often than they occur. A number with no mark means an inactive call.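 The calls were made as follows: active = compounds that reduce the energy-transfer binding signal between the protein and its labelled peptide by more than half; inactive = the rest.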
# Target: Mothers against decapentaplegic homolog 3 (Homo sapiens) (UniProt P84022)
# Assay: blockers of Smad3 binding to FoxH1 – biochemical, TR-FRET, primary screen (AID 630);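 also: 0% = Smad3 plus labelled peptide maximal FRET and 100% = peptide-only background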
# Settings: TR-FRET Smad3/Dy647-FoxH1 peptide binding, europium anti-His; at 25 µM; active compounds read high
# Sequence of Mothers against decapentaplegic homolog 3 (Homo sapiens) (P84022 whole entry, looked up): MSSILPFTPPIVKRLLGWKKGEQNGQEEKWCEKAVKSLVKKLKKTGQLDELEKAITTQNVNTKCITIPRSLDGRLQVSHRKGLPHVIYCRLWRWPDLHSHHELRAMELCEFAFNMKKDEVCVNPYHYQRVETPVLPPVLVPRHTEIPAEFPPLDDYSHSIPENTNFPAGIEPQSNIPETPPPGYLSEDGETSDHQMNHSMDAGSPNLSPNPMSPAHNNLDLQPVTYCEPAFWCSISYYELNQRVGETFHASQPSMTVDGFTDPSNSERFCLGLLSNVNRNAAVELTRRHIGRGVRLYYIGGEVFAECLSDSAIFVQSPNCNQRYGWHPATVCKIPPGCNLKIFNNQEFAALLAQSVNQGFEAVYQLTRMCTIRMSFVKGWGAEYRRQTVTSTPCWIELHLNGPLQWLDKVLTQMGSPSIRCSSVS
row,SMILES,inhibition
1,c1cc2c(cc1CCNC1CCCCCC1)OCO2,-10.4%
2,CC[C@@](O)(C(=O)O)c1cc2n(c(=O)c1CO)Cc1cc3ccccc3nc1-2,-1.51%
3,C=C[C@@H]1CN2CC[C@H]1C[C@@H]2[C@H](O)c1ccnc2ccccc12,-9.04%
4,O=C1C[C@@H]2OCC=C3CN4CC[C@]56c7ccccc7N1[C@H]5[C@H]2[C@H]3C[C@H]46 (tested in a mixture with another compound),-5.82%
5,Cc1ccc(S(=O)(=O)O[C@H]2CN3CCC2CC3)cc1,67.3% (active)
